Assay results reported in PubChem BioAssay (NCATS).

biological target: Glucocorticoid receptor (Homo sapiens) (UniProt P04150); assay: GR-GFP Redistribution (AID 450); conditions: U2OS GR-GFP nuclear translocation, laser cytometry, 2 h; series mostly up to 20.6 µM
Potency is the fitted concentration of half-maximal effect.

Chain of Glucocorticoid receptor (Homo sapiens) (P04150 whole entry, looked up): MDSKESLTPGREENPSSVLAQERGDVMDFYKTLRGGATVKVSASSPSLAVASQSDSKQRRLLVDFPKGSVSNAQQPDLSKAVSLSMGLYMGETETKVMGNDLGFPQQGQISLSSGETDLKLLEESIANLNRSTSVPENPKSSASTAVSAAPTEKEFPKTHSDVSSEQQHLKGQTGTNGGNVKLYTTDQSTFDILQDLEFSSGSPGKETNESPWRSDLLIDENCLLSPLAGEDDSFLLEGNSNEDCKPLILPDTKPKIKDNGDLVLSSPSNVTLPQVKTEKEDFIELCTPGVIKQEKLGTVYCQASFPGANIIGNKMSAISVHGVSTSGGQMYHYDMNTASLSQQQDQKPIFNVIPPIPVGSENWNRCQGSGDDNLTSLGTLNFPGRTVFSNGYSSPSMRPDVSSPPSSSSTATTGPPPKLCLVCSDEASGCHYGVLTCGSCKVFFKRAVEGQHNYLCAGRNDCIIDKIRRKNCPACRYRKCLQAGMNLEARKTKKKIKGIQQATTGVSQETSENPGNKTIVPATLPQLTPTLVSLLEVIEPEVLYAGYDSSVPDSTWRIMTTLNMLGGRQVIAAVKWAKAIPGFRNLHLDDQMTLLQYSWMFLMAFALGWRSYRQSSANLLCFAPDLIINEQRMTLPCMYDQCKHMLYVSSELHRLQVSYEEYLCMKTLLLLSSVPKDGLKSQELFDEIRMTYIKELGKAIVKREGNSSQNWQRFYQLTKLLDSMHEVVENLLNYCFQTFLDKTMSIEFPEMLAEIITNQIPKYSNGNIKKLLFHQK

Potency, inactive:
COC(=O)c1c(-n2cnnn2)sc(C)c1C > 20.6 µM, Clc1ccc2nc(CSc3nc4ccccc4o3)cn2c1 > 20.6 µM, COC(=O)C(C)Sc1nc2c(c(=O)n(C)c(=O)n2C)n1CCC(C)C (stereo not given) > 20.6 µM, CCOC(=O)CC1=NC(=O)CS1 > 20.6 µM, Cc1cc(COc2ccccc2OCCN2CCN(C)CC2)no1 > 20.6 µM, S=c1[nH]nc(-c2ccco2)n1Cc1ccccc1 > 20.6 µM, CC1(C)CC(=O)C(C=NCCN2CCN(C(=O)C34CC5CC(CC(C5)C3)C4)CC2)=C(O)C1 > 20.6 µM, Cc1cc(C)nc(CC(N)=O)n1 > 20.6 µM, CN(C)c1ccc(C2C3C(=O)N(c4ccc(C(=O)O)cc4)C(=O)C3ON2c2ccccc2)cc1 (stereo not given) > 20.6 µM, C=CCNc1sc(C(=O)C2CC2)c(N)c1C#N > 20.6 µM, O=C(NCCCN1CCOCC1)C1(c2ccccc2)CCOCC1 > 20.6 µM, CCOc1ccc(-n2c3nc4ccccc4nc3c3c(=O)n(Cc4ccco4)cnc32)cc1 > 20.6 µM, Nc1nnnn1/N=C/c1ccccn1 > 20.6 µM, CCN(CC)c1ncc(C)c(=O)[nH]1 > 20.6 µM, OCCNC1=NCCN1 > 20.6 µM, O=C(OCCN1CCOCC1)c1ccc(OCCN2CCOCC2)cc1 > 20.6 µM, COc1ccc2cnn(-c3ccccc3C)c(=O)c2c1OC > 20.6 µM, Cc1c(/C(O)=C2/C(=O)C(=O)N(CCN3CCOCC3)C2c2cccnc2)cnn1-c1ccccc1 (stereo not given) > 20.6 µM, NC(=O)C1CCN(CCC(=O)Nc2ccc(Br)cc2)CC1 > 20.6 µM, COc1cccc(N2C(=O)C(O)=C(C(C)=O)C2c2ccc(OC)c(OC)c2)c1 (stereo not given) > 20.6 µM, COc1ccc(Cn2c(CCCO)nc3ccccc32)cc1OC > 20.6 µM, Cc1nc(SCC(=O)Nc2ccc3c(c2)OCO3)c(C#N)c2c1CCCC2 > 20.6 µM, COc1ccc2c(c1)[nH]c1c(=O)n(CC3CCCO3)cnc12 (stereo not given) > 20.6 µM, C=CCOC(=O)C1=C(C)NC(SCC(=O)N(CC)CC)=C(C#N)C1c1ccco1 (stereo not given) > 20.6 µM, CCCC1C(c2ccc(OC)cc2)C(C#N)(C#N)C2(C#N)CC1(N)NC2=O (stereo not given) > 20.6 µM, CC1CN(c2oc(-c3ccccc3Cl)nc2C#N)CC(C)O1 (stereo not given) > 20.6 µM, C=CCOC(=O)C1=C(C)OC(N)=C(C#N)C1c1ccoc1 (stereo not given) > 20.6 µM, N#Cc1nc(COc2ccc(Br)cc2)oc1NCCN1CCOCC1 > 20.6 µM, CCOC(=O)c1cc2c(=O)n3cccc(C)c3nc2n(Cc2cccnc2)c1=N > 20.6 µM, O=S(=O)(c1ccccc1)N(CC(O)CN1CCCCC1)c1ccccc1 (stereo not given) > 20.6 µM, O=C(c1cccc(Cl)c1)N1CCN(C(=O)c2ccccc2F)CC1 > 20.6 µM, O=C1C=C(O)CC(c2cccs2)C1 (stereo not given) > 20.6 µM, CC(=O)C1=C(O)C(=O)N(Cc2cccnc2)C1c1ccccc1Cl (stereo not given) > 20.6 µM, N#Cc1nc(-c2cccs2)oc1NCCN1CCOCC1 > 20.6 µM, CC(C)CC(C(=O)O)C(C)CC(=O)Nc1ccn(-c2ccccc2)n1 (stereo not given) > 20.6 µM, COc1cccc(/C=C2/CN(C)CC3=C2OC(N)=C(C#N)C3c2cccc(OC)c2)c1 (stereo not given) > 20.6 µM, COc1ccc(OC)c(C2/C(=C(/O)c3cnn(-c4ccccc4)c3C)C(=O)C(=O)N2CCN(C)C)c1 (stereo not given) > 20.6 µM, COC(=O)c1ccccc1NC(=O)C1COc2ccccc2O1 (stereo not given) > 20.6 µM, Cc1cccc(OCC(=O)NCC(=O)n2nc(C)cc2C)c1 > 20.6 µM, Cn1c(N)c(C#N)c(C#N)c1-c1ccccc1 > 20.6 µM
